The source of these data is PubChem BioAssay (EPA / NIEHS).

Several values for one entry are separate records, joined by “and”; a condition that tells them apart may be missing. Equal entries are not always repeated. Inconclusive results are not listed. Some structures have more than one record in an assay (separate samples or runs), and their calls can disagree. Activity calls are given as the source filed them. Rule for the calls, unless noted: active = hit-call score of the fitted dose curve at least 0.9, where 1 is the maximum; inactive = score below 0.9.

Assay [1] is described as follows: BSK_BT_PBMCCytotoxicity: PBMC Cytotoxicity Assessment in the BioMAP Diversity Plus: BT Assay (AID 2284225).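 Note: PBMC viability measured by Alamar Blue dye reduction fluorescence.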 To be noted: primary human B cells with PBMC. The method, boiled down: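 PBMC (75,000/well) pretreated with compound 1 h, then activated with SEB and TSST-1 (20 ng/mL each final), incubated 90 h; Alamar Blue added 6 h, fluorescence read at 546/580 nm. Fitted relative to DMSO.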

Read-out in assay [2]: Secreted IgG (sIgG), gene 3500
The assay can be described thus: BSK_BT_sIgG: BioMAP Diversity Plus: BT Assay for Secreted IgG (sIgG) Biomarker Activity (AID 2284226). Particulars: primary human B cells with PBMC. The gist of the method:
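Read-out: ELISA for secreted IgG after 24 h of chemical exposure in a B cell plus PBMC co-culture. Values reflect upward-direction fitting against DMSO negative controls.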

Assay [3] can be described thus: BSK_BT_Bcell_Proliferation: Viability Assessment in the BioMAP Diversity Plus: BT Assay for B cell Proliferation (AID 2284227). To be noted: primary human B cells with PBMC. The method, boiled down: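 Human B cell/PBMC co-culture; test chemical added; 72 h; TCA fix (10%), 0.1% SRB stain, A560 for total protein as a proliferation read-out; positive-direction fit vs DMSO baseline.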

Read-out in assay [4]: Interleukin 17A (IL17A), IL17A (gene 3605)
As to the kind of experiment: BSK_BT_xIL17A: BioMAP Diversity Plus: BT Assay for Interleukin 17A (IL17A) Biomarker Activity (AID 2284229). Particulars: primary human B cells with PBMC. The gist of the method:
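Luminex xMAP readout of secreted IL-17A; human B cell + PBMC co-culture; 24 h post-dose; positive-direction fit vs DMSO negative control.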

Read-out in assay [5]: Vascular cell adhesion molecule 1 (VCAM1), VCAM1 (gene 7412)
The assay can be described thus: BSK_MyoF_VCAM1: BioMAP Diversity Plus: MyoF Assay for Vascular cell adhesion molecule 1 (VCAM1) Biomarker Activity (AID 2284231). To be noted: primary human lung fibroblasts. The gist of the method:
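MyoF system, lung fibroblasts; 24 h post-dose; VCAM-1 by ELISA; gain-of-signal fit vs DMSO baseline.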

Read-out in assay [6]: Collagen I, COL1A1 (gene 1277)
The assay can be described thus: BSK_MyoF_CollagenI: BioMAP Diversity Plus: MyoF Assay for Collagen I Biomarker Activity (AID 2284238). Particulars: primary human lung fibroblasts. The gist of the method:
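ELISA readout of Collagen I after 24 h chemical treatment of primary human lung fibroblast cultures; gain of signal scored relative to DMSO vehicle baseline.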

Read-out in assay [7]: Collagen III, COL3A1 (gene 1281)
As to the kind of experiment: BSK_MyoF_CollagenIII: BioMAP Diversity Plus: MyoF Assay for Collagen III Biomarker Activity (AID 2284239). To be noted: primary human lung fibroblasts. The method, boiled down:
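Lung fibroblast culture; 24 h compound exposure; collagen III by ELISA; gain-of-signal fit vs DMSO baseline.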

Read-out in assay [8]: Interleukin 17F (IL17F), IL17F (gene 112744)
The assay can be described thus: BSK_BT_xIL17F: BioMAP Diversity Plus: BT Assay for Interleukin 17F (IL17F) Biomarker Activity (AID 2284243). Particulars: primary human B cells with PBMC. The method, boiled down:
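Secreted IL-17F, read on LumineX xMAP beads, was taken as the endpoint. Cultures combined human B cells and peripheral blood mononuclear cells, sampled 24 hours after dosing, with DMSO serving as negative control.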

Read-out in assay [9]: Actin alpha 1 (ACTA1), ACTA1 (gene 58)
As to the kind of experiment: BSK_MyoF_ACTA1: BioMAP Diversity Plus: MyoF Assay for Actin alpha 1 (ACTA1) Biomarker Activity (AID 2284244). Particulars: primary human lung fibroblasts. The gist of the method:
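Lung fibroblasts, human primary, 24 h compound exposure → a-SMA ELISA. Positive-direction fit vs DMSO control.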

The nature of assay [10]: CCTE_Mundy_HCI_Cortical_Synap_Neur_Matur_CellBodySpotCount: CCTE's Synaptogenesis and Neurite Maturation Assay in rat cortical cells for Cell Body Spot Count, Mundy Lab (AID 2284223). The method, boiled down: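 Read-out: cell body-associated synaptophysin puncta per neuron, imaged after MAP2, synaptophysin and Hoechst staining. Rat cortical cells, AraC DIV 5, chemical dosing DIV 7, fixation DIV 12. Activity fitted in positive direction relative to DMSO baseline.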

A short description of assay [11]: CCTE_Mundy_HCI_hNP1_Pro_ResponderAvgInten: CCTE's Proliferation Assay in human neuroprogenitor cells, Mundy Lab (AID 2284224; active = hit-call score of the fitted dose curve at least 0.9, where 1 is the maximum). The gist of the method:
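Human neuroprogenitors (hNP1, WA09 lineage) receive test chemical after 40 to 44 hours of attachment. A four-hour BrdU pulse begins twenty hours later, followed by fixation and high content imaging; signal is referenced to DMSO controls.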

The nature of assay [12]: UKN2_HCS_IMR90_cell_viability: Viability Assessment in the University of Konstanz (UKN) Leist Lab Neural Crest Cell Migration Assay in human induced IMR90 Pluripotent Stem Cells (UKN2) (AID 2284233).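 Note: viability of neural crest cells differentiated from IMR90 iPSC measured by calcein-AM fluorescence imaging; cells exposed to compound for 24 h after a 24 h migration phase.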 The gist of the method:
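iPSC-derived (IMR90) neural crest cells seeded around silicone stoppers on PLO/laminin/fibronectin; after 24 h migration in N2-S with EGF/FGF, chemical added for 24 h. Calcein-AM/Hoechst stained 30 min, high-content imaged; bidirectional fit versus DMSO.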

A short description of assay [13]: CCTE_Mundy_HCI_Cortical_NOG_NeuronCount: CCTE's Neurite Outgrowth Assay in rat cortical cells for Neuron Count, Mundy Lab (AID 2284236; active = hit-call score of the fitted dose curve at least 0.9, where 1 is the maximum;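 note: neurons counted by imaging betaIII-tubulin and Hoechst stained cortical cells; cells exposed to compound for about 48 hours before fixation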). The method, boiled down:
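Read-out: neuron number by high-content imaging of betaIII-tubulin (Alexa Fluor-488) and Hoechst-labelled rat primary cortical cells.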

The nature of assay [14]: CCTE_Mundy_HCI_Cortical_NOG_BPCount: CCTE's Neurite Outgrowth Assay in rat cortical cells for Branch Point Count, Mundy Lab (AID 2284237).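 For AC50: branch points counted about two days after chemical exposure.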 The method, boiled down:
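Measured 50.33 h after dosing, this morphology endpoint uses rat primary cortical cultures labelled for betaIII-tubulin. Branch points are quantified by high-content imaging, with DMSO as negative control and baseline.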

The nature of assay [15]: CCTE_Mundy_HCI_hNP1_Casp3_7: CCTE's Caspase-Glo 3/7 Assay in human neuroprogenitor cells for Apoptosis, Mundy Lab (AID 2284240). The method, boiled down: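 Neuroepithelial-lineage stem cells from WA09 embryonic cells were treated with chemicals after 40–44 h of culture. Twenty-four hours later, caspase-3/7 activation was detected luminescently after a 30 min room-temperature reagent step, with DMSO as baseline.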

A short description of assay [16]: CCTE_Mundy_HCI_hNP1_CellTiter: CCTE's Cell Titer-Glo 2 Assay in human neuroprogenitor cells for Viability, Mundy Lab (AID 2284241; active = hit-call score of the fitted dose curve at least 0.9, where 1 is the maximum;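 for AC50: a hit is a drop in ATP luminescence versus DMSO meaning reduced viability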). The method, boiled down: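 Measures ATP content in human neural progenitors derived from WA09 embryonic cells. Read-out at 26.5 hours after dosing, with DMSO serving as the negative control and baseline.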
Assay [17] is described as follows: CCTE_Mundy_HCI_Cortical_Synap_Neur_Matur_NeuronCount: CCTE's Synaptogenesis and Neurite Maturation Assay in rat cortical cells for Neuron Count, Mundy Lab (AID 2284242; active = hit-call score of the fitted dose curve at least 0.9, where 1 is the maximum;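 for AC50: hits reduce neuron count versus DMSO baseline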). The gist of the method: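 Neuron number was scored by automated high-content imaging of Hoechst- and MAP2-labelled rat primary cortical cells. Glial growth was arrested with AraC at DIV 5, compounds were applied from DIV 7, and cultures ended at DIV 12.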

`OCCN1CN(CCO)CN(CCO)C1`: the half-maximal activity concentration (AC50) was 30.2 µM (active) in assay [1], 29.2 µM (active) in [2], 38.2 µM (active) in [3] and 20 µM (active) in assay [8]. Also, the result in assay [4], in [5], in assay [6], in assay [7] and in assay [9] was inactive.

`CC(C)(C)c1ccc(O)c(O)c1`: the AC50 in assay [1] was 25.2 µM (active); in [2], 31.4 µM (active); in [3], 29.1 µM (active); in assay [4] it was 16.5 µM (active); in [5], 31.5 µM (active); in [6], 27.4 µM (active). Besides, the AC50 is 29.2 µM (active) in [7], 26 µM (active) in [8] and 29.6 µM (active) in assay [9].

As to `O=C(O)CCC(F)(F)C(F)(F)C(F)(F)C(F)(F)C(F)(F)C(F)(F)F`, the concentration at half-maximal activity (AC50) in assay [1] is 23.6 µM (active); in assay [2], 14 µM (active) and 36.7 µM (active). Further, the result in assay [1], in assay [2], in assay [3], in assay [4], in assay [5] and in [6] was inactive. Also, the outcome in [7], in [8] and in [9] was inactive.

Regarding `O=C(NCc1ncc(C(F)(F)F)cc1Cl)c1c(Cl)cccc1Cl`, the result in assay [1], in [5], in assay [6], in [7] and in [9] was inactive. For the same compound, the AC50 was 9.52 µM (active) in [2], 20 µM (active) in assay [3], 15.5 µM (active) in assay [4] and 21 µM (active) in assay [8].

As to `C[C@]12CC[C@@H]3c4ccc(O)cc4CC[C@H]3[C@@H]1C[C@@H](O)[C@@H]2O`, the result in assay [1], in [2], in assay [3], in [4], in assay [5] and in [6] was inactive. Besides, the outcome in assay [7], in assay [8] and in assay [9] was inactive.

Regarding `CC(C)c1c(C(=O)Nc2ccccc2)c(-c2ccccc2)c(-c2ccc(F)cc2)n1CC[C@@H](O)C[C@@H](O)CC(=O)O`, the concentration at half-maximal activity (AC50) in [10] is 4.68 µM (active); in assay [13], 7.8 µM (active); in assay [14] it was 0.0896 µM (active); in assay [15], 12.1 µM (active); in assay [16] it was 12.8 µM (active); in [17], 5.15 µM (active). The call in assay [11] and in assay [12] was inactive.

As to `CN(Cc1cnc2nc(N)nc(N)c2n1)c1ccc(C(=O)N[C@@H](CCC(=O)O)C(=O)O)cc1`, the compound was classed as inactive in assay [10], in assay [1], in assay [4], in [5], in assay [13] and in assay [14]. The result in assay [6], in [7], in assay [15], in [16], in [17] and in assay [8] was inactive. Also, in assay [9], the result was inactive. Besides, the concentration at half-maximal activity (AC50) is 662 nM (active) and 100 nM (active) in [2]; 855 nM (active) and 43.4 nM (active) in assay [3].

With `OCC(F)(F)C(F)(F)C(F)(F)C(F)(F)C(F)(F)C(F)(F)C(F)(F)C(F)(F)C(F)(F)C(F)(F)C(F)(F)F`, the call in [11], in assay [1], in [2], in assay [4], in [5] and in assay [6] was inactive. Moreover, the result in [7], in assay [15], in assay [16] and in assay [9] was inactive. Also, the AC50 in [1] is 0.0655 µM (active); in assay [3], 174 nM (active) and 835 nM (active); in [4], 0.0554 µM (active); in assay [8], 13.9 nM (active) and 23.8 nM (active).

Consider `C=CC(=O)OCCC(F)(F)C(F)(F)C(F)(F)C(F)(F)C(F)(F)C(F)(F)C(F)(F)C(F)(F)F`, for which the result in [1], in [2], in assay [3], in [4], in assay [5] and in assay [6] was inactive. Besides, the outcome in assay [7], in assay [15], in assay [16], in assay [8] and in assay [9] was inactive.

Regarding `CC1=NN(c2ccccc2)C(=O)C1`, the result in assay [1], in assay [2], in assay [3], in assay [4], in assay [5] and in assay [6] was inactive. For the same compound, the result in assay [8] and in assay [9] was inactive. Moreover, in [7], the concentration at half-maximal activity (AC50) is 3.97 µM (active).
